Experimental findings from PubChem BioAssay (EPA / NIEHS) are described below.

Molecules are shown by their SMILES. “And” between values parts separate entries of the source, which are not always exact repeats. Equal entries are not always repeated. More than one record can exist for a structure, and the calls need not agree. The source made the active and inactive calls. Rule for the calls: active = hit-call score of the fitted dose curve at least 0.9, where 1 is the maximum; inactive = score below 0.9.

A short description of this experiment: CCTE_Shafer_MEA_dev_per_network_spike_spike_percent: CCTE's Neural Network Formation Assay for Percent of Spikes in a Network Spike, Shafer Lab (AID 2284054). As for the experimental part:
CCTE_Shafer_MEA_dev assay is conducted using Axion Biosystems 48 well microelectrode array (MEA) plates and Maestro recording system. Each well of the MEA plate contains a grid of 16 microelectrodes embedded in the culture surface. Electrically active cells, such as neurons, can be cultured over the electrodes, and electrical activity in these cells can be recorded extracellularly. The spontaneous firing of neurons is captured from each electrode on a microsecond timescale providing both temporally and spatially precise data. […] The CCTE_Shafer_MEA_dev assay uses primary cultures of rat cortical neurons. Recordings are made on days post-plating 5, 7, 9 and 12. As these cultures mature over time, neural networks develop functional activity and form cohesive networks in which electrical activity can be highly coordinated. CCTE_Shafer_MEA_dev_per_network_spike_spike_percent is 1 of 19 assay components of the CCTE_Shafer_MEA_dev assay. It measures the percent of spikes (action potential firings) in a network spike (temporally-clustered group of spikes across multiple electrodes) as the number of spikes that occur within a 0.05 s time window at the peak of a network spike divided by the total number of spikes during a recording in a microelectrode array (MEA) using Axion Biosystems Maestro 768 channel amplifier with the AxIS adaptive spike detector. To collapse across multiple recordings made on days post-plating 5, 7, 9 and 12, the trapezoidal area-under-the-curve of the component is calculated.Data from the assay component CCTE_Shafer_MEA_dev_per_network_spike_spike_percent was analyzed into 1 assay endpoint. This assay endpoint, CCTE_Shafer_MEA_dev_per_network_spike_spike_percent, was analyzed in the negative analysis fitting direction relative to DMSO as the negative control and baseline of activity. Using a type of functional reporter, gain or loss-of-signal activity can be used to understand electrical activity.
On the day prior to culture, each well was coated thoroughly with 150 uL of 0.05% polyethyleneimine (PEI, Sigma Cat P3143) in 50 mM HEPES (Sigma Cat H7523) at a pH of 8. The plate was incubated at 37C for one hour. PEI was rinsed out with 500 uL of sterile water three times. Plates were stored at 4C until the day of culture. This culture was plated at a seeding density of 1.5 x 10^5 cells/well on a 48-well MEA plate, prepared as described above. Cells were administered via a 25 uL media/laminin ([…]; Sigma Cat L2020-1MG) drop directly onto the microelectrode array, as adding the cells with the laminin results in better attachment than pre-coating with laminin. After 2 hours, an additional 475 uL of cortical media was added and the cells returned to the incubator. Exposure starts at day 0 of plating and is continued over twelve days of network development until the experiment is terminated. Cells are fed with fresh medium on DIV 5 and 9, following the recordings on those days. The entire volume of media in the well is exchanged and any vehicle or compound treatment is renewed. Complete details are found in OP-NHEERL/ISTD/SBB/TJS/2015-03-r0 (available on request, email shafer.tim@epa.gov). Measurement of the electrical activity is non-invasive, and recordings can be made from the same plate over multiple different days of the culture. In cortical neurons, this allows for the measurement of extracellular action potentials over the period during which networks form in the MEA plate.
With `O=C(O)C(F)(F)C(F)(F)C(F)(F)C(F)(F)C(F)(F)F`, the compound was called inactive.
Turning to `CCOP(=S)(OCC)SCSC(C)(C)C`, the AC50 (as a rule, the concentration giving half of the maximal activity seen) is 23.1 µM (active) and 28.7 µM (active).
Consider `NS(=O)(=O)C(F)(F)C(F)(F)C(F)(F)C(F)(F)C(F)(F)C(F)(F)C(F)(F)C(F)(F)F`, for which the AC50 was 4.59 µM (active) and the result was inactive.
Consider `Oc1ccc(C(c2ccc(O)cc2)(C(F)(F)F)C(F)(F)F)cc1`, for which the compound was classed as inactive.
`c1cc2ccc3cccc4ccc(c1)c2c34`: the outcome was inactive.
On the same count and under the same terms, with `COc1ccc(O)c(C(C)(C)C)c1` the entry was “inactive”.
The same measure, in the same setting: with `O=S(=O)(O)C(F)(F)C(F)(F)C(F)(F)C(F)(F)C(F)(F)C(F)(F)F` the entry was “inactive”; with `C=CC(N)=O`, “inactive”.
Same read-out and setting: with `CCC(C)(c1ccc(O)cc1)c1ccc(O)cc1` the entry was “inactive”; with `O=C(O)C(F)(F)C(F)(F)C(F)(F)C(F)(F)C(F)(F)C(F)(F)C(F)(F)C(F)(F)F`, “inactive”.
On to `Clc1ccc(C(c2ccccc2Cl)C(Cl)(Cl)Cl)cc1` (stereo not drawn), for which the AC50 is 0.708 µM (active).
For `ClC1=C(Cl)[C@]2(Cl)[C@@H]3[C@H]4C[C@H]([C@@H]5O[C@H]45)[C@@H]3[C@@]1(Cl)C2(Cl)Cl`, the result was inactive.
Consider `O=S(=O)(O)C(F)(F)C(F)(F)C(F)(F)C(F)(F)F`, for which the compound was classed as inactive.
For the compound `ClC1=C(Cl)[C@]2(Cl)[C@@H]3[C@@H]4C[C@@H]([C@H]5O[C@@H]45)[C@@H]3[C@@]1(Cl)C2(Cl)Cl`, the AC50 is 15 µM (active).
On to `CO/C=C(/C(=O)OC)c1ccccc1COc1cccc(C(F)(F)F)n1`, for which the AC50 is 245 nM (active) and 751 nM (active).
Same read-out and setting: with `ClC1=C(Cl)[C@]2(Cl)[C@@H]3[C@@H](Cl)[C@H]4O[C@H]4[C@@H]3C1(Cl)C2(Cl)Cl` the figure was 26.1 µM (active); with `ClC(Cl)=C(c1ccc(Cl)cc1)c1ccc(Cl)cc1`, 3.83 µM (active).
